Inconclusive results are not listed. Calls of active or inactive are those of the source. Unless noted, calls come from the whole dose curve; as a rule, active = well fitted curve in the direction sought with a large enough effect in the repeat runs; inconclusive = weak or mixed curves; inactive = no such curve, though single readings can be large; an effect the other way counts as inactive or inconclusive.
Tests used:
[1] = qHTS assay to identify small molecule HDAC inhibitors - cell viability counter screen (AID 1259365); note: series mostly up to about 92 µM; nearly all actives have a fitted effect of over 50% in size
Outline: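 Measured quantity is CellTiter-Glo luminescence from wild-type HCT-116 cells after compound incubation of 2hr at 37C, 5% CO2; reagent developed 30min at room temperature.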

[2] = qHTS assay to identify small molecule agonists of the sonic hedgehog signaling (Shh) pathway - cell viability counter screen (AID 1259366); note: nearly all actives have a fitted effect of over 50% in size
Outline: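 In quantitative high-throughput format, 3T3 Gli1-Luc cells were exposed to compounds for 24hr and multiplexed for viability using CellTiter-Fluor, incubated 1hr at 37C before the fluorescence read.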

[3] = qHTS assay to identify small molecule agonists of the sonic hedgehog signaling (Shh) pathway (AID 1259368; calls by dose curve;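 note: NIH/3T3-derived 3T3Gli1-Luc cells carrying a stable Gli1-driven firefly luciferase reporter; series mostly up to about 92 µM; nearly all actives have a fitted effect of over 15% in size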)
Outline: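 Cells of a mouse NIH/3T3 clone stably expressing luciferase under the Gli1 transcriptional response element are exposed to test chemicals for 24 hr at 37 C. Pathway activation is detected as a rise in luminescence.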

[4] = target: Estrogen receptor beta (Homo sapiens) (UniProt Q92731); assay: qHTS assay to identify small molecule agonists of the estrogen receptor beta (ER-beta) signaling pathway (AID 1259377; active = well fitted activation curve with a large enough effect in the signal ratio in the repeat runs, not every such curve was filed as active; the % refers to the signal ratio)
Sequence of Estrogen receptor beta (Homo sapiens) (Q92731 whole entry, looked up): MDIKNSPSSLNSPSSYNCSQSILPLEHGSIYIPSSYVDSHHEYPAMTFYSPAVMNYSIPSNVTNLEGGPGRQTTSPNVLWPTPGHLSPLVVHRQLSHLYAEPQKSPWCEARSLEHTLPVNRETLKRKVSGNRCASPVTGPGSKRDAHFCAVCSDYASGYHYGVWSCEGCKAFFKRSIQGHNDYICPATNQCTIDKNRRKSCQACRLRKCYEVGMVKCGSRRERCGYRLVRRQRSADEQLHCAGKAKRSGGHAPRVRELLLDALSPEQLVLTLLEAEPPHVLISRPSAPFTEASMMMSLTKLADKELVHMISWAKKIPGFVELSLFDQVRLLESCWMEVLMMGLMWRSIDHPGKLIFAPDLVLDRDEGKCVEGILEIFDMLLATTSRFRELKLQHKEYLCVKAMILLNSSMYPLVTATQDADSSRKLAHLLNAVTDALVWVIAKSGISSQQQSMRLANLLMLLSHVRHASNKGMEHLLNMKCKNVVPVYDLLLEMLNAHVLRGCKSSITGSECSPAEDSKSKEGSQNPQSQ
Outline: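 Reporter cells (HEK293T, ER-beta-UAS-bla) receive compounds or DMSO after a 6 hr pre-incubation. They then incubate 16 hr at 37C/5% CO2, and fluorescence from LiveBLAzer B/G substrate is measured after 2 hours at room temperature.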

[5] = target: Estrogen receptor beta (Homo sapiens) (UniProt Q92731); assay: qHTS assay to identify small molecule antagonists of the estrogen receptor beta (ER-beta) signaling pathway (AID 1259378; active = well fitted inhibition curve with a large enough effect in the signal ratio in the repeat runs, not every such curve was filed as active; the % refers to the signal ratio)
Outline: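 ER-beta-UAS-bla HEK293T (GripTite) cells in 2% charcoal-stripped FBS medium were preincubated 6 hr at 37C, dosed with compound, then stimulated with 1 nM E2 (final) for 16 hr; beta-lactamase reporter read by B/G FRET fluorescence after 2 hr substrate loading.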

[6] = qHTS assay to identify small molecule agonists of the androgen receptor (AR) signaling pathway in the presence of an antagonist - cell viability counter screen (AID 1259379);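 note: MDA-kb2 human breast cancer cells carrying an MMTV luciferase reporter; series mostly up to about 92 µM; nearly all actives have a fitted effect of over 25% in size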
Outline: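 Cytotoxicity is assessed by CellTiter-Fluor in MDA-kb2 cells carrying an MMTV-driven luciferase reporter. Cells receive 3.0uM nilutamide plus compounds at 15 concentrations and incubate 16 hr at 37C without CO2 before fluorescence reading.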

[7] = qHTS assay to identify small molecule agonists of the estrogen receptor beta (ER-beta) signaling pathway - cell viability counter screen (AID 1259380); note: nearly all actives have a fitted effect of over 30% in size; note: potency is the fitted concentration of half-maximal effect
Outline: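 Cytotoxicity is measured in parallel with the reporter screen: after 16 hr compound exposure at 37C and a 2 hr LiveBLAzer step, CellTiter-Glo is added to the same ER-beta-UAS-bla HEK293T wells and luminescence read after 30 min.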

[8] = qHTS assay to identify small molecule antagonists of the sonic hedgehog signaling (Shh) pathway (AID 1259369; calls by dose curve; note: nearly all actives have a fitted effect of over 45% in size)
Outline: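 Cells are plated and held 4hr at 37 C, compounds (DMSO) are pinned in, conditioned medium is added to stimulate the pathway, and after 24hr luciferase reagent is added for 30min before luminescence is read.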

[9] = qHTS assay to identify small molecule antagonists of the sonic hedgehog signaling (Shh) pathway - cell viability counter screen (AID 1259367); note: nearly all actives have a fitted effect of over 55% in size
Outline: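 Cytotoxicity was assessed in parallel with Shh reporter activity by measuring live-cell protease fluorescence (CellTiter-Fluor) in NIH/3T3 cells stably carrying Gli1-Luc, treated with compound under conditioned medium stimulation for 23 hr plus 1 hr reagent incubation.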

[10] = target: Androgen receptor (Homo sapiens) (UniProt P10275); assay: qHTS assay to identify small molecule agonists of the androgen receptor (AR) signaling pathway in the presence of an antagonist (AID 1259381; calls by dose curve; note: nearly all actives have a fitted effect of over 15% in size)
Sequence of Androgen receptor (Homo sapiens) (P10275 whole entry, looked up): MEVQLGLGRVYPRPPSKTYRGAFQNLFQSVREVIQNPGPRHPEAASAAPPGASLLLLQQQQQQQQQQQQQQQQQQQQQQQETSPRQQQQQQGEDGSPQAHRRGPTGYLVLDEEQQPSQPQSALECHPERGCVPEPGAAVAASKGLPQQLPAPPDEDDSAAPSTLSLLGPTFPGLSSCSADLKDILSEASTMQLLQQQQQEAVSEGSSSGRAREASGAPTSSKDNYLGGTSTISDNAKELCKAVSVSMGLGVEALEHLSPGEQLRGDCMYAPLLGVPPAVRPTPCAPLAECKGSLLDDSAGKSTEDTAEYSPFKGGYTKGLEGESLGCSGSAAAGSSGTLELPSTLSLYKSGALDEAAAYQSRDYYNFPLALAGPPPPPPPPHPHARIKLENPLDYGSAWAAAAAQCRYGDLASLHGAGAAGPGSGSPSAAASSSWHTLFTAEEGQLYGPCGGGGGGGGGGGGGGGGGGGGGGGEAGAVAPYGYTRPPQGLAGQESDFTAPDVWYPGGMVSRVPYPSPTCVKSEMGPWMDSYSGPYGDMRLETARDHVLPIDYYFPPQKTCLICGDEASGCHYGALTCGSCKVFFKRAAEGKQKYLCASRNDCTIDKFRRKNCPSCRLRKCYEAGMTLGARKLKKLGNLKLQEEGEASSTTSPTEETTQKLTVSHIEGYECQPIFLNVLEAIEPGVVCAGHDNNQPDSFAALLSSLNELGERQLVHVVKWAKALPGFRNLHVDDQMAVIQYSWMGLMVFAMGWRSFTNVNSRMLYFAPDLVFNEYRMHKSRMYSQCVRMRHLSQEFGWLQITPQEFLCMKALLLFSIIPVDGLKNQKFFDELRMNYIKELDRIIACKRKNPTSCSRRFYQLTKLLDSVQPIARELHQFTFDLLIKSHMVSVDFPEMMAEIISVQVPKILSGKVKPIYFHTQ
Outline: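 Agonist-mode confirmation screen: human MDA-kb2 cells stably expressing luciferase under an MMTV promoter bearing AR and GR response elements, co-treated with 3.0uM nilutamide (final). Luminescence measured after 16hr compound incubation.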
% is set by controls: 0 for no effect and ±100 for the full control effect.

CNC(=O)c1c(I)c(NC(C)=O)c(I)c(C(=O)O)c1I
inactive: outcome [1] | outcome [2] | outcome [3] | Potency [4] | outcome [5] | outcome [6] | Potency [7]

O=C(O)P(=O)(O)O
inactive: outcome [1] | outcome [2] | outcome [3] | Potency [8] | outcome [6] | Potency [7]

CCO[Si](CC(C)C)(OCC)OCC
inactive: outcome [1] | outcome [2] | outcome [3] | Potency [8] | Potency [4] | outcome [5] | outcome [6]

CCCCOCCCC
inactive: outcome [1] | outcome [2] | outcome [3] | outcome [6] | Potency [7]

O=C(O)Cc1c(Cl)ccc(Cl)c1Cl
inactive: outcome [1] | outcome [2] | outcome [3] | Potency [8] | Potency [4] | outcome [5] | outcome [6] | Potency [7]

CCCCc1ccc(Cl)cc1
inactive: outcome [1] | outcome [2] | outcome [3] | Potency [8] | Potency [4] | outcome [5] | outcome [6]

O=C(OOC(=O)c1ccccc1)c1ccccc1
inactive: outcome [1] | outcome [2] | outcome [9] | outcome [6]

CCCCCC(=O)CC
inactive: outcome [1] | outcome [2] | outcome [3] | outcome [6] | Potency [7]

COc1cc(OC)cc(OC)c1
inactive: outcome [1] | outcome [2] | outcome [3] | Potency [8] | Potency [4] | outcome [5] | outcome [6] | Potency [7] | outcome [10]

O=C[C@@H](O)[C@H](O)[C@H](O)CO
inactive: outcome [1] | outcome [2] | outcome [3] | Potency [8] | Potency [4] | outcome [5] | outcome [6] | Potency [7] | outcome [10]

O=S(=O)(O)c1cc(I)c(O)c2ncccc12
inactive: outcome [1] | outcome [2] | outcome [3] | Potency [8] | Potency [4] | outcome [5] | outcome [6] | Potency [7]

NC(=O)CC[C@@H](N)C(=O)O
inactive: outcome [1] | outcome [2] | outcome [3] | Potency [4] | outcome [6] | Potency [7]

CCOC(=O)COc1ccc2c(C)c(CCN(CC)CC)c(=O)oc2c1Cl
inactive: outcome [1] | outcome [2] | outcome [9] | outcome [6] | Potency [7]

CN(C)CCc1c[nH]c2ccc(CS(=O)(=O)N3CCCC3)cc12
inactive: outcome [1] | outcome [2] | outcome [3] | Potency [8] | Potency [4] | outcome [5] | outcome [6] | Potency [7]

CCNC(=O)C(C)OC(=O)Nc1ccccc1 (centres undefined)
inactive: outcome [1] | outcome [2] | outcome [3] | Potency [4] | outcome [5] | outcome [6] | Potency [7]

C=CCN1CCc2nc(N)sc2CC1
inactive: outcome [1] | outcome [2] | Potency [8] | outcome [6] | Potency [7] | outcome [10]

COC(C)(C)CC(C)=O
inactive: outcome [1] | outcome [2] | Potency [8] | Potency [4] | outcome [6] | Potency [7] | outcome [10]

O=Cc1ccccc1S(=O)(=O)O
inactive: outcome [1] | outcome [2] | outcome [3] | Potency [8] | Potency [4] | outcome [5] | outcome [6] | Potency [7]

CC(=O)OCC(=O)[C@@]1(O)CC[C@H]2[C@@H]3CCC4=CC(=O)C=C[C@]4(C)[C@H]3[C@@H](O)C[C@@]21C
inactive: outcome [1] | outcome [9] | outcome [3] | Potency [8] | Potency [4] | outcome [6] | Potency [7]

O=C(O)CCCCCCCCCC(=O)O
inactive: outcome [1] | outcome [9] | outcome [3] | Potency [4] | outcome [5] | outcome [6] | Potency [7] | outcome [10]

N=C(N)N1CCc2ccccc2C1
inactive: activity change, negative = cytotoxicity [1] -4.02% [at 8.39 µM] | viability change, negative = cytotoxic [9] 3.14% [at 8.39 µM] | activity change [3] 0.863% [at 8.39 µM] | activity change, negative = inhibition [8] 18.9% [at 8.39 µM] | activity change, negative = cytotoxicity [6] 0.84% [at 8.39 µM] | activity change, negative = cytotoxicity [7] 1.92% [at 8.39 µM]

CC[N+](C)(CC)CC
inactive: outcome [1] | outcome [9] | outcome [3] | Potency [8] | Potency [4] | outcome [5] | outcome [6] | Potency [7]

O=S(=O)(O)c1ccc(Cl)cc1
inactive: outcome [1] | outcome [9] | Potency [4] | outcome [5] | outcome [6] | Potency [7]

C=CCn1cc[n+](C)c1
inactive: outcome [1] | outcome [9] | outcome [3] | Potency [8] | outcome [5] | outcome [6] | Potency [7]

Cc1cc(=O)oc2cc(O[C@@H]3SC[C@@H](O)[C@H](O)[C@H]3O)ccc12
inactive: outcome [1] | outcome [3] | Potency [4] | outcome [5] | outcome [6] | Potency [7] | outcome [10]

NS(=O)(=O)c1cc2c(cc1C(F)(F)F)NCNS2(=O)=O
inactive: outcome [1] | outcome [3] | Potency [8] | outcome [6] | Potency [7]

Cc1ccccc1C#N
inactive: outcome [1] | outcome [9] | outcome [6] | Potency [7]

C[C@]12C=CC(=O)C=C1[C@@H](F)C[C@@H]1[C@@H]2[C@@H](O)C[C@@]2(C)[C@H]1CC[C@]2(O)C(=O)CO
inactive: outcome [1] | outcome [3] | Potency [8] | outcome [6]

CC(C)(C)OC(=O)c1ccccc1C(=O)O
inactive: outcome [1] | Potency [8] | outcome [6]

Nc1cc(S(=O)(=O)O)ccc1O
inactive: outcome [1] | outcome [9] | outcome [3] | Potency [8] | outcome [6] | Potency [7] | outcome [10]

CCN(CC)CC(=O)Oc1ccc(NC(C)=O)cc1
inactive: outcome [1] | outcome [3] | Potency [4] | outcome [5] | outcome [6] | outcome [10]

C/C(=N\O)c1ccc(OCC(=O)N2CCCCC2)cc1
inactive: outcome [1] | outcome [9] | Potency [4] | outcome [5] | outcome [6] | Potency [7] | outcome [10]

CC(CN1CC(=O)NC(=O)C1)N1CC(=O)NC(=O)C1 (centres undefined)
inactive: outcome [1] | outcome [9] | Potency [4] | outcome [5] | outcome [6] | Potency [7] | outcome [10]

CCCOc1ccc(C(=O)OCCN(CC)CC)cc1N
inactive: outcome [1] | outcome [9] | outcome [3] | Potency [8] | Potency [4] | outcome [5] | outcome [6] | Potency [7]

CCCCCCCC(=O)N(C)C
inactive: outcome [1] | outcome [9] | outcome [3] | Potency [8] | Potency [4] | outcome [5] | outcome [6] | Potency [7]

COC(=O)c1cc(Cl)c(NC(C)=O)cc1OC
inactive: outcome [1] | outcome [9] | outcome [3] | Potency [8] | Potency [4] | outcome [5] | outcome [6] | Potency [7] | outcome [10]

COc1cc(S(N)(=O)=O)cc(C(=O)O)c1OC
inactive: outcome [1] | outcome [9] | outcome [5] | outcome [6] | Potency [7]

COC(=O)c1ccc(NC(C)=O)cc1OC
inactive: outcome [1] | outcome [9] | outcome [3] | Potency [8] | outcome [6] | outcome [10]

Cc1ccccc1OCC(=O)O
inactive: outcome [1] | outcome [9] | outcome [3] | Potency [8] | Potency [4] | outcome [5] | outcome [6] | Potency [7]

CC1=C(O)C(=O)CO1
inactive: outcome [1] | outcome [3] | Potency [4] | outcome [5] | outcome [6]

C=C(C)C(=O)OCCOC1CC2CC1C1C=CCC21 (centres undefined)
inactive: outcome [1] | outcome [3] | Potency [8] | Potency [4] | outcome [5] | outcome [6]

CC(C)(C)c1ccc(N)cc1
inactive: outcome [1] | outcome [9] | outcome [3] | Potency [8] | Potency [4] | outcome [5] | outcome [6] | Potency [7]

COCCCOc1cc(C[C@@H](C[C@H](N)[C@@H](O)C[C@H](C(=O)NCC(C)(C)C(N)=O)C(C)C)C(C)C)ccc1OC
inactive: outcome [1] | outcome [3] | Potency [8] | outcome [6] | Potency [7]

CCOc1ccccc1OCCN[C@H](C)Cc1ccc(OC)c(S(N)(=O)=O)c1
inactive: outcome [1] | outcome [9] | Potency [4] | outcome [5] | outcome [6] | Potency [7]

CC(CC(=O)Cl)CC(C)(C)C (centres undefined)
inactive: outcome [1] | outcome [9] | outcome [3] | Potency [4] | outcome [5] | outcome [6]

OCCC(F)(F)C(F)(F)C(F)(F)C(F)(F)C(F)(F)C(F)(F)F
inactive: outcome [1] | outcome [9] | outcome [3] | Potency [4] | outcome [5] | outcome [6] | Potency [7]

COC(=O)c1ccccc1Cl
inactive: outcome [1] | outcome [9] | outcome [3] | Potency [4] | outcome [5] | outcome [6] | Potency [7]

CN(C)CCC[C@@]1(c2ccc(F)cc2)OCc2cc(C#N)ccc21
active: Potency [7] 2.98 µM
inactive: outcome [1] | outcome [9] | outcome [3] | outcome [6]

CCCCC(O)/C=C(C)/C=C/C=C/C(=O)N1CCCC1=O (centres undefined)
inactive: outcome [1] | outcome [9] | Potency [8] | Potency [4] | outcome [5] | outcome [6] | Potency [7]

Cc1ccc(O)c(C(=O)c2ccccc2)c1
inactive: outcome [1] | outcome [9] | outcome [3] | Potency [8] | outcome [6] | outcome [10]

CC(C)CC(O)Cc1ccccc1 (centres undefined)
inactive: outcome [1] | outcome [9] | outcome [3] | Potency [8] | Potency [4] | outcome [5] | outcome [6] | Potency [7] | outcome [10]

CO/N=C(\C(=O)O)c1csc(NC(=O)CCl)n1
inactive: outcome [1] | outcome [9] | outcome [3] | Potency [8] | outcome [6] | Potency [7]

CCOCCOCCOC(C)=O
inactive: outcome [1] | outcome [9] | outcome [3] | Potency [8] | Potency [4] | outcome [6] | Potency [7]

CC(C)(C)c1ccc(C(=O)CCCCl)cc1
inactive: outcome [1] | outcome [9] | Potency [8] | Potency [4] | outcome [5] | outcome [6]

CC/C=C\CCCCCCCCCCOC(C)=O
inactive: outcome [1] | outcome [9] | outcome [3] | Potency [8] | Potency [4] | outcome [5] | outcome [6] | Potency [7]

CCCC(C)C(O)CC (centres undefined)
inactive: outcome [1] | outcome [9] | Potency [8] | Potency [4] | outcome [5] | outcome [6] | Potency [7]
